About 1,000 (1.4%) of roughly 69,000 compounds showed an effect of 50% or more. What follows is part of a selection rich in strong results, with near analogues and random picks from the rest.

The assay concerns Leishmania donovani. Description: Leishmania intramacrophage assay. Further details: scale not given: in the data most compounds retested in dose-response had high values. The class given is functional, organism-based.

As to `CCOCCC(=O)N(C)Cc1noc(C(C)C)n1`, the “Percent Effect” value (30.3 µM, […]) is 0.5615%.

Consider `COc1cccc(OCC2CCCN(C(=O)c3ncc(F)cc3F)C2)c1` (centres undefined), for which the “Percent Effect” value (30.3 µM, […]) turned out to be 9.755%.

Consider `Cc1ccc(-c2cnnc(N3CCCC3c3nonc3C)n2)o1` (centres undefined), for which the “Percent Effect” value (30.3 µM, […]) amounted to 17.41%.

For `Cc1ccc(OCC(=O)Nc2ncccc2OC(F)F)cc1`, the “Percent Effect” value (30.3 µM, […]) came out at 23.14%.

On to `Cc1ccc(C(=O)NCCCNc2ccc(C(F)(F)F)cn2)cc1`, for which the “Percent Effect” value (30 µM) was 23.85%.

Take `Cc1noc(CN2CCN(C(=O)N(C)C)CC2)n1`: the “Percent Effect” value (30 µM) amounted to 8.701%.

Consider `COc1cccc2c1OCC(NC(=O)NCCC(N)=O)C2` (centres undefined), for which, under “30.3 µM, […]”, the “Percent Effect” value is on record as -3.86%.

Regarding `CC1CCC(NCCCN2CCOCC2)CC1` (centres undefined), the “Percent Effect” value (30.3 µM, […]) was 41.59%.

Regarding `Cc1ccc(C)c(-n2ncc(C(=O)NCC3COC(C)(C)O3)c2N)c1` (centres undefined), for the setting “30.3 µM, […]”, the “Percent Effect” value amounted to 6.712%.

As for `OC1CCN(C2CCN(c3ccc(Cn4ccnc4)cn3)CC2)CC1`, under “30.3 µM, […]”, the “Percent Effect” value is reported as 61.02%.

On to `c1csc(CN2CCCN(c3ccc(Cn4ccnc4)cn3)CC2)c1`, for which the “Percent Effect” value (30.3 µM, […]) came out at 43.35%.

In the case of `CN(CC1CCN(c2ccccc2)C1)c1ccc(Cn2ccnc2)cn1` (centres undefined), the “Percent Effect” value (30.3 µM, […]) is -5.433%.

As for `CC1CCN(c2ccc(CNC(=O)NCCn3ccnc3)cn2)CC1`, where the note is “30.3 µM, […]”, the “Percent Effect” value is -10.4%.

For `c1cn(Cc2ccc(N3CCCN(C4CCCC4)CC3)nc2)cn1`, the “Percent Effect” value (30.3 µM, […]) is reported as 60.72%.

As to `Fc1ccc(N2CCCN(c3ccc(Cn4ccnc4)cn3)CC2)cc1`, the “Percent Effect” value (30.3 µM, […]) was 41.56%.

Regarding `CC(=O)NC1CCN(C(=O)c2cnc(COc3ccccc3)nc2O)C1` (centres undefined), the “Percent Effect” value (30.3 µM, […]) is reported as 6.861%.

For the molecule `Cc1ccc(CN2CCc3onc(COc4cccnc4)c3C2)s1.O=C(O)C(F)(F)F.O=C(O)C(F)(F)F`, the “Percent Effect” value (30.3 µM, […]) was -45.52%.

As for `O=S(=O)(NCc1ccnc(-n2ccnc2)c1)c1cncc(Cl)c1`, for the setting “30.3 µM, […]”, the “Percent Effect” value is listed as -18.27%.

With `COCCNC(=O)Cn1cc(OCc2ccc(F)cc2)c(=O)cc1CO`, the “Percent Effect” value (30.3 µM, […]) came out at 27.19%.

With `Cc1nnc(N2CC[C@@H](OCC3CC3)[C@@H](Cc3ccccc3)C2)s1.O=C(O)C(F)(F)F`, for the setting “30.3 µM, […]”, the “Percent Effect” value was determined as 35.34%.

Turning to `CO[C@@H]1CCN(c2nnc(C)s2)C[C@@H]1Cc1ccccc1.O=C(O)C(F)(F)F`, the “Percent Effect” value (30.3 µM, […]) is 9.959%.

In the case of `Cc1nnc(N2CC[C@H](OCC3CC3)[C@@H](Cc3ccccc3)C2)s1.O=C(O)C(F)(F)F`, the “Percent Effect” value (30 µM, 30.03 µM) stood at 51.69%.

Regarding `O=C(Nc1cnccn1)[C@@H]1COC[C@H]2CN(C3CCC3)C[C@H]21.O=C(O)C(F)(F)F`, the “Percent Effect” value (30.3 µM, […]) is recorded as -10.65%.

As to `CCc1nnc(Nc2cccc(C3CCN(CCO)CC3)n2)s1`, the “Percent Effect” value (30 µM, 30.03 µM) was 20.13%.

These data come from ChEMBL document CHEMBL3988442, “University of Dundee, Small-Polar-MMV Screening Library” (2021).
